APP transl inh = APP translation inhibition; AID 1285; SH-SY5Y APP 5'UTR-luciferase reporter, luminescence; inhibition, % at 2 µM; hit rate 0.82% among 190,000;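 active = inhibition above a set limit, derived from the sample mean plus 3 SD, cut at about 45% in these data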
KLF5 inh = inhibitors of KLF5 expression. DLD-1 KLF5 promoter-luciferase reporter, luminescence. inhibition, % at 5 µM. hit rate 0.23% among 290,000;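 active = inhibition above a per-plate limit of that plate's mean compound inhibition plus 3 SD, cut at about 60% in these data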;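 also: 0% = DMSO wells and 100% = LY294002 at 200 µM; higher means less KLF5 promoter-driven luciferase light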
Ba/F3 V617F tox = lowers viability of Ba/F3 cells expressing EpoR and JAK2V617F; ATP luminescence; hit rate 1.1% among 220,000; inhibition, % at 5.6 µM;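 active = inhibition above the campaign mean plus 3 SD over all tested compounds, cut at about 24% in these data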;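 also: cytokine-independent growth of Ba/F3 cells driven by EpoR plus mutant JAK2; 0% = DMSO-treated cells and 100% = JAK inhibitor I control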
aSyn UTR inh = MLPCN primary screen, SNCA 5' untranslated region. alpha-synuclein 5'UTR reporter, inhibitor activity. inhibition, % (tested at 7.5 µM). hit rate 0.82% among 300,000. AID 1813; in the data active = inhibition above about 60%;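 also: H4 neuroglioblastoma cells stably carrying SNCA 5'UTR luciferase fusion; 0% = DMSO wells and 100% = positive control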
BaF3 parental = reduces parental Ba/F3 cell viability, JAK2V617F counter-screen. CellTiter-Glo ATP luminescence. inhibition, % at 5.6 µM. hit rate 1.1% among 220,000;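 active = inhibition above a per-campaign cutoff, the mean inhibition of all tested compounds plus 3 SD, cut at about 27% in these data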;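 also: 0% = DMSO wells and 100% = JAK Inhibitor I control wells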
IEC-6 cytotox = kills IEC-6 intestinal cells in KLF5 counter-screen. AID 1825. hit rate 0.78% among 290,000. IEC-6 cytotoxicity, luminescence viability. inhibition, % at 5 µM; in the data active = inhibition above about 22%;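 also: 0% = plate median of test compound wells and 100% = cytotoxic reference compound wells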
BaF3 parental 2 = counter-screen for JAK2V617F inhibitors: parental Ba/F3 viability inhibitors. shares compounds with Ba/F3 V617F tox. CellTiter-Glo luminescence; cells kept alive by added IL-3. inhibition, % at 5.6 µM. hit rate 31% among 580. AID 1520;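 active = cell growth inhibition above the hit limit set in the earlier mutant JAK2 cell screen, cut at about 27% in these data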;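 also: plate controls were DMSO-treated cells for no effect and JAK Inhibitor I control wells for full effect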
JAK2V617F conf = confirmation: loss of viability in JAK2V617F-dependent Ba/F3 cells; shares compounds with Ba/F3 V617F tox; Ba/F3 EpoR-JAK2V617F viability, CellTiter-Glo luminescence; inhibition, % at 5.6 µM; hit rate 66% among 580; AID 1521;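 active = mean inhibition above the hit cutoff derived in the earlier primary screen, cut at about 25% in these data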;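 also: 0% = DMSO-treated cells and 100% = JAK inhibitor I control wells; higher means lower luminescence from reduced cell ATP and viability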
* marks the source's active call; other numbers are inactive results; nt = not tested or not shown. An excerpt weighted towards active compounds, which were near 2.2% of everything screened.

SMILES	APP transl inh	KLF5 inh	Ba/F3 V617F tox	aSyn UTR inh	BaF3 parental	IEC-6 cytotox	BaF3 parental 2	JAK2V617F conf
Cc1ccc(-n2nc(C(=O)N3CCOCC3)cc2-c2ccc(Cl)cc2)cc1	-19	2	0	-5	3	-4	nt	nt
COc1cccc(-n2nnnc2S(C)(=O)=O)c1	4	22	52*	10	2	39*	32*	95*
Cc1cc2ccccn2c1C(=O)c1ccc([N+](=O)[O-])o1	54*	-10	27*	-147	0	2	-7	42*
CCOC(=O)Cc1csc(NC(=O)NC2(C(F)(F)F)Oc3ccc(Cl)cc3O2)n1 (stereo unspecified)	31	-44	30*	-37	18	1	2	44*
CC(=O)NCc1nc2ccccc2n1Cc1ccccc1C	0	-42	-2	32	7	6	nt	nt
NC(N)=NN=C1CCCCCCCCCCC1	nt	13	49*	26	22	-6	29*	68*
COc1ccnc(CSC(N)=Nc2cccc(C(F)(F)F)c2)c1	-12	-7	-4	-81	3	-2	nt	nt
O=C(CN1C(=O)c2cccc3cccc1c23)NC1CCCC1	nt	-14	nt	-12	nt	10	nt	nt
CC(/C=C1\SC(=S)N(CCCC(=O)Nc2ccc(C(=O)O)cc2)C1=O)=C\c1ccccc1	-15	3	-3	5	1	2	nt	nt
Cc1ccc(NC(=O)/C(=C\c2ccccc2)NC(=O)/C=C/c2ccccc2)cc1	-14	-11	72*	-40	7	-2	-4	-7
COC(=O)CNC(=O)COC(=O)c1ccc(Cl)nc1	3	-5	6	16	2	4	nt	nt
COc1ccc(OCC(O)Cn2c(=N)n(Cc3ccccc3)c3ccccc32)cc1 (stereo unspecified)	4	1	68*	2	23	18	5	35*
CCc1sc(C(=O)N2CCN(c3ccc(F)cc3)CC2)cc1C	nt	15	nt	-1	nt	7	nt	nt
Cc1ccc(NC(=S)N2CCN(c3ccccn3)CC2)cc1C	nt	-15	nt	-3	nt	3	nt	nt
Cc1cc(OCCSc2nnc(-c3cccs3)n2C)ccc1Cl	-10	-27	0	-21	8	-4	nt	nt
CC(C)C(NC(=O)c1ccc(F)cc1)C(=O)NCC1CCCO1 (stereo unspecified)	nt	-38	-1	0	-3	-4	nt	nt
O=C(c1ccccc1)c1ccccc1N1C(=O)C=CC1=O	nt	-16	32*	21	2	7	-2	26*
O=C(CCl)N(c1ccc(Cl)cc1)c1c[nH]c2ccccc12	18	-9	72*	48	12	4	73*	99*
O=C(Nc1ccccc1)c1cnc2ccccc2n1	-51	-27	103*	-116	10	19	-1	-4
Cn1c(N)c(N2CCN(c3ccccc3)CC2)c(=O)[nH]c1=O	15	-4	-2	-14	-3	-4	nt	nt
CC(=O)CSc1ccc(-c2nc3ccccc3[nH]2)cn1	nt	-13	nt	-72	nt	20	nt	nt
O=C(O)COc1ccccc1/C=C1\SC(=S)N(c2cccnc2)C1=O	nt	-16	82*	8	-1	6	-4	12
C/C(CC(=O)NC1CCCCC1)=N\NC(=O)COc1ccc(C)cc1Br	-7	-8	5	-16	2	-2	nt	nt
CCCCCCN(C(=O)CCl)c1ccccc1	nt	-53	49*	-37	0	-6	1	63*
Oc1ccc(-c2csc(Nc3ncccn3)n2)cc1O	31	-162	37*	-178	8	2	28*	91*
CN(C)CCCN(C(=O)CCOc1ccccc1)c1nc2c(F)cccc2s1	34	-2	25*	13	3	-1	4	30*
Cc1ccccc1Nc1nc(N)nc(CCl)n1	nt	-8	37*	-5	-5	14	-3	9
